# High-throughput results: PubChem BioAssay, National Center for Advancing Translational Sciences (NCATS)
# ELG1 repair inh: qHTS screen for small molecules that inhibit ELG1-dependent DNA repair in human embryonic kidney (HEK293T) cells expressing luciferase-tagged ELG1; HEK293T ELG1-luciferase reporter, luminescence, 16 h; DNA damage induced by 5-fluorouridine; Potency, µM (doses to about 46.1 µM), for the others: at the highest dose activity change, negative = inhibition, actives largely listed as inhibitors; 330,000 compounds, 2.3% hits; note: % is set by controls: 0 for no effect and ±100 for the full control effect; nearly all actives have a fitted effect of over 55% in size
#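 Step one: seed 2,000 cells per well. Step two: pin-transfer compound or DMSO alongside 5-fluorouridine. Step three: incubate 16 hr, 37 °C, 5% CO2. Step four: add ONE-Glo, wait 30 min, read luminescence.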
# Rab9 prom act: qHTS Assay for Rab9 Promoter Activators | Huh7 Rab9 promoter-luciferase reporter, luminescence, 24 h | Potency, µM (titrated, usually from 9.22 µM), for the others: at the top dose activation, negative = inhibition, actives largely listed as activators | 320,000 compounds, 2.8% hits; note: % of control where 0% means no effect; nearly all actives have a fitted effect of over 60% in size
#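 Rab9 promoter-driven luciferase in stably transfected Huh7 cells; 1500 cells/well rested 2 h, exposed to compound in DMSO for 24 h at 37 °C, 5% CO2. Luminescence read 10 min after adding luciferase reagent at ambient temperature.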
# FLuc counter: qHTS profiling assay for firefly luciferase inhibitor/activator using purifed enzyme and Km concentrations of substrates (counterscreen for miR-21 project) | 360,000 compounds, 6.9% hits | Potency, µM (titrated, usually from 57.5 µM), for inactives: at the highest dose activity change, negative = inhibition, hits mostly inhibitors | purified FLuc, Km substrates, luminescence inhibition | AID 588342, 2011 | Luciferin 4-monooxygenase (Photinus pyralis), P08659;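 note: plate controls were vehicle for no effect and reference inhibitor for full effect; nearly all actives have a fitted effect of over 55% in size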
# Target sequence (P08659 whole entry, looked up): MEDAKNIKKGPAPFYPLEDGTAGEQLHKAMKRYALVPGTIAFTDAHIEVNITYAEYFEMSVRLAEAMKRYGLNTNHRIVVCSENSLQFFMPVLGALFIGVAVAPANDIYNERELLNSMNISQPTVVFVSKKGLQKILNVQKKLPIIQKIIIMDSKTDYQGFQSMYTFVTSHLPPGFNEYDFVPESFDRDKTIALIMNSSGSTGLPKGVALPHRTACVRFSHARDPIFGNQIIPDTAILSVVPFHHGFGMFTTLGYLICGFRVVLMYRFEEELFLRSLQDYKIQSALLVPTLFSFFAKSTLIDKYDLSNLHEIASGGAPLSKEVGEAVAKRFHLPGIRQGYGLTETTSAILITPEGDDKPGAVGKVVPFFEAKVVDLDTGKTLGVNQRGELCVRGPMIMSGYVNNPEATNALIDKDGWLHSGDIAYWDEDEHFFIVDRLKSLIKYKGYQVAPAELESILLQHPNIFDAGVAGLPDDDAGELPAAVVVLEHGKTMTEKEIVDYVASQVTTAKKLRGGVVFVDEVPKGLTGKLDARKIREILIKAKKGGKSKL
#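 Biochemical qHTS of compounds, final roughly 60 µM downward over six points, against 10 nM purified firefly luciferase using Km concentrations of substrates (10 uM D-luciferin, 10 uM ATP) in Tris acetate pH 7.5 buffer; luminescence output.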
# NPC1 prom act: qHTS Assay for NPC1 Promoter Activators; Huh7 NPC1 promoter luciferase reporter, 24 h; Potency, µM (series often up to 9.22 µM), inactives show at the highest dose activation, usual class: activators; 320,000 compounds, 2.4% hits; note: % of control where 0% means no effect; nearly all actives have a fitted effect of over 60% in size
#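 Quantitative HTS used a cell-based reporter: Huh7 cells stably bearing the NPC1 promoter upstream of luciferase were treated with compounds for 24 h, and promoter activation was read as luminescence.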
# ELG1 genotoxic: qHTS screen for small molecules that induce genotoxicity in human embryonic kidney (HEK293T) cells expressing luciferase-tagged ELG1 | HEK293T ELG1-luciferase reporter, luminescence, 16 h | Potency, µM (highest dose often 46 µM), without a hit: top-dose activity change, positive = activation, hits mostly activators | 330,000 compounds, 1.3% hits | AID 504466, 2011; note: % of control where 0% means no effect; nearly all actives have a fitted effect of over 60% in size
#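 Quantitative HTS format in 1536-well plates. HEK293T ELG1-luciferase reporter cells receive test compound and are incubated 16 hr at 37 °C, 5% CO2; ONE-Glo added, 30 min room temperature, then luminescence read.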
# SMN2 splice up: qHTS Assay for Enhancers of SMN2 Splice Variant Expression | AID 1458, 2008 | 210,000 compounds, 2.8% hits | Potency, µM (series often up to 46.1 µM), inactives show at the top dose activity change, positive = activation, actives largely listed as activators | HEK293 SMN2-luciferase splicing reporter, luminescence, 30-36 h; note: % of control where 0% means no effect; nearly all actives have a fitted effect of over 55% in size
#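 HEK293 cells carry an SMN2 […]–luciferase reporter in which exon 7 inclusion puts luciferase in frame. Cells were plated 10-12 h before compound addition, then incubated 30-36 h at 37C. ONE-Glo luminescence was read; sodium butyrate at 4.5 mM final served as control.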
# The depositor's hits bear a star; ? = inconclusive; · = not tested or not shown. This is a sample that favours compounds with a hit; in the whole collection about 9.2% have one here. Calls come from the whole dose curve; as a rule, active = well fitted curve in the direction sought with a large enough effect; inconclusive = small, poorly fitted or top-dose-only effect, or another doubt; inactive = no such curve, though single readings can be large; an effect the other way counts as inactive or inconclusive. Potency is the fitted concentration of half-maximal effect.
SMILES,ELG1 repair inh,Rab9 prom act,FLuc counter,NPC1 prom act,ELG1 genotoxic,SMN2 splice up
COc1ccc(S(=O)(=O)N2CCN(C(=S)NC3CCCCC3)CC2)cc1,-4%,0%,3%,-4%,-2%,-11%
COc1ccc2nc(N3CCCCC3)c(C#N)cc2c1,?,3.2µM*,3.8µM*,17%,?,5%
Cc1ccc(C(=O)COc2ccccc2-c2ccccc2)cc1,1%,-4%,0%,-2%,0%,-12%
Cc1cccc(N=C2NN=C(c3ccccc3F)CS2)c1C,?,?,19µM*,?,18%,26%
Cn1c(=O)[nH]c(=O)c2c1nc([N+](=O)[O-])n2Cc1ccccc1,15µM*,-45%,1%,-16%,-15%,·
CNC(=O)N1CCC(C(=O)c2c(C)c(C)c(C)c(C)c2C)CC1,1%,-8%,2%,-3%,4%,·
O=C(Nc1ccc2c(c1)CCC2)Nc1ccc(F)cc1F,?,0.79µM*,?,1.3µM*,?,·
O=C(Cn1c(=O)n(-c2ccc(F)cc2)c(=O)c2sc3ccccc3c21)N1CCCC1,·,·,3%,·,·,0%
Cc1cc(OC(C)C(=O)N2CCN(c3ccccc3)CC2)c2c(C)c(C)c(=O)oc2c1 (centres undefined),16µM*,-5%,0%,-2%,-20%,·
O=C(O)c1ccc(NC(=O)c2cn(-c3ccccc3)nc2-c2ccccc2)cc1,?,28%,1.2µM*,23%,11%,?
CC(=O)NCCNC(=O)C1CCCCN1S(=O)(=O)c1ccccc1 (centres undefined),-9%,6%,0%,-1%,-4%,11%
Cc1cccc(CNc2ccc(S(=O)(=O)N3CCCCC3)cc2)c1,-8%,-1%,·,-9%,-1%,·
C(=N\n1cnnc1)/c1cn(-c2cccs2)nc1-c1ccccc1,?,8%,7.6µM*,14%,?,?
CCCCn1c(CNC(=O)c2ccc(OC)cc2)nnc1SCC(=O)Nc1ccc(OC)cc1,·,·,-7%,·,·,-3%
Cc1nc(C/C(=N\N)c2ccc(O)cc2O)cs1,-8%,0%,1%,10%,3%,17%
Cc1ccc2c(c1)N=C(c1ccc(F)cc1)CO2,?,3.2µM*,4.3µM*,4µM*,?,16%
Cc1ccccc1OCc1ccc(-c2nc(C#N)c(NCc3cccnc3)o2)o1,·,·,-17%,·,·,·
O=C(CSc1ccc(Cl)cc1)Nc1cccc(-c2nc3ccccc3[nH]2)c1,?,?,-7%,16%,20%,2.8µM*
COc1ccc(NS(=O)(=O)CC(C)C)c(OC)c1,3%,0%,4%,-3%,0%,12%
C#CCOCCOCCOCCNc1nc(N2CCN(C(=O)CCCCCCCCCCNC(=O)[C@@H](CCC(=O)O)n3cc(CCCCCN)nn3)CC2)nc(N2CCN(C(=O)CCCCCCCCCCNC(=O)[C@H](CCCCN)n3cc(C[C@@H](C)CC)nn3)CC2)n1,3.2µM*,-1%,5%,-3%,8%,·
Cc1[nH]c2ccccc2c1C(=O)C(=O)NCc1cccs1,20%,1%,-2%,1%,-1%,-27%
Cc1ccc(-c2cc(N)n(Cc3ccc(Cl)cc3)n2)cc1,?,-16%,?,-14%,-4%,-47%
